Measurements taken from PubChem BioAssay (EPA / NIEHS).
Results filed as inconclusive are left out. Activity calls are given as the source filed them. Rule for the calls: active = hit-call score of the fitted dose curve at least 0.9, where 1 is the maximum; inconclusive = response in the unintended direction; inactive = score below 0.9.

These compounds were tested against Peroxisome proliferator-activated receptor gamma (Homo sapiens) (UniProt P37231) (assay: ATG_PPARg_TRANS: Attagene TRANS-FACTORIAL HepG2 Assay for human Peroxisome Proliferator-activated Receptor-gamma (PPARg) (AID 2283007)).
Chain of Peroxisome proliferator-activated receptor gamma (Homo sapiens) (P37231 whole entry, looked up, the tested form may be a part): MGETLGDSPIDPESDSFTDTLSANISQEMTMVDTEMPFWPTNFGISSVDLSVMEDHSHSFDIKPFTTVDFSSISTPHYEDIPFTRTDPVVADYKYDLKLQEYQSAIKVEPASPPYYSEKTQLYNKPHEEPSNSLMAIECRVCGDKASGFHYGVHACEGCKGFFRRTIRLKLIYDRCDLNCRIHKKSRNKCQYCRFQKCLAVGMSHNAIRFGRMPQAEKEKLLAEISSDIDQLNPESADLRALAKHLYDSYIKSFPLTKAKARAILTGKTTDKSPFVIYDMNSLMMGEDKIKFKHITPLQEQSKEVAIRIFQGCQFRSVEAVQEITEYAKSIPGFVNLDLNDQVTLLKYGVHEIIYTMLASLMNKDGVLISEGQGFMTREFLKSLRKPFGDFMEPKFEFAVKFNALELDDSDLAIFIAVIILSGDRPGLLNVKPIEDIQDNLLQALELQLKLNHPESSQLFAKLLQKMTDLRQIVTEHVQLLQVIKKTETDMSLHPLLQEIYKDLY
How it was run: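 Endpoint reflects upward reporter mRNA change versus DMSO controls. Setup: transiently transfected HepG2, GAL4-UAS reporters driven by chimeric NR-Gal4, 24 h incubation, RT-PCR with capillary electrophoresis read-out.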
`COc1cc(S(=O)(=O)O)c(C)cc1N=Nc1c(O)ccc2cc(S(=O)(=O)O)ccc12` was tested, and the outcome was “inactive”. For `COCCOC[C@H](CC1(C(=O)NC2CCC(C(=O)O)CC2)CCCC1)C(=O)Oc1ccc2c(c1)CCC2` (some centres undefined), the outcome was “inactive”. `COc1ccc(S(=O)(=O)N2C(=O)[C@@](c3ccccc3OC)(N3C[C@H](O)C[C@H]3C(=O)N(C)C)c3cc(Cl)ccc32)c(OC)c1` was tested, and the outcome was “inactive”. `NS(=O)(=O)c1cc2c(cc1Cl)NCNS2(=O)=O` was tested, and the outcome was “inactive”. For `CCCCCCCCCCCCCO`, the outcome was “inactive”. For `COc1cccc2c1C(=O)c1c(O)c3c(c(O)c1C2=O)C[C@@](O)(C(=O)CO)C[C@@H]3O[C@H]1C[C@H](N)[C@H](O)[C@H](C)O1`, the outcome was “inactive”. In the case of `CC=Cc1ccc(O)c(OC)c1`, the AC50 was 61.5 µM (active). In the case of `Cc1ccc(Cl)cc1`, the outcome was “inactive”. `CCCc1cc(=O)[nH]c(=S)[nH]1` was tested, and the outcome was “inactive”. In the case of `CCOc1ccc2c(c1)C(C)=CC(C)(C)N2`, the AC50 was 28.7 µM (active). In the case of `CC1=C(/C=C/C(C)=C/C=C/C(C)=C/CO)C(C)(C)CCC1`, the AC50 was 28.1 µM (active). In the case of `COc1cc(/C=C/C(=O)CC(=O)/C=C/c2ccc(O)c(OC)c2)ccc1O`, the AC50 was 8 µM (active). In the case of `CNC(=O)[C@H]1O[C@@H](n2cnc3c(NCc4cc(Cl)ccc4OCc4cc(C)no4)ncnc32)[C@H](O)[C@@H]1N`, the outcome was “inactive”. With `CC(=O)OCCOCCOCCOC(C)=O` the outcome was “inactive”. With `Cc1c(C(=O)O)c(O)cc2c1C(=O)c1c(O)c([C@@H]3O[C@H](CO)[C@@H](O)[C@H](O)[C@H]3O)c(O)c(O)c1C2=O` the outcome was “inactive”. For `CC(=O)OC/C=C(\C)CCC=C(C)C`, the outcome was “inactive”. `C=CCc1ccc(O)c(OC)c1` was tested, and the AC50 was 40.5 µM (active).

The compounds below were run against Nuclear receptor subfamily 1 group I member 2 (Homo sapiens) (UniProt O75469) (assay: ATG_PXR_TRANS: Attagene TRANS-FACTORIAL HepG2 Assay for human Pregnane X Receptor (PXR) (AID 2283008)).
Chain of Nuclear receptor subfamily 1 group I member 2 (Homo sapiens) (O75469 whole entry, looked up, the tested form may be a part): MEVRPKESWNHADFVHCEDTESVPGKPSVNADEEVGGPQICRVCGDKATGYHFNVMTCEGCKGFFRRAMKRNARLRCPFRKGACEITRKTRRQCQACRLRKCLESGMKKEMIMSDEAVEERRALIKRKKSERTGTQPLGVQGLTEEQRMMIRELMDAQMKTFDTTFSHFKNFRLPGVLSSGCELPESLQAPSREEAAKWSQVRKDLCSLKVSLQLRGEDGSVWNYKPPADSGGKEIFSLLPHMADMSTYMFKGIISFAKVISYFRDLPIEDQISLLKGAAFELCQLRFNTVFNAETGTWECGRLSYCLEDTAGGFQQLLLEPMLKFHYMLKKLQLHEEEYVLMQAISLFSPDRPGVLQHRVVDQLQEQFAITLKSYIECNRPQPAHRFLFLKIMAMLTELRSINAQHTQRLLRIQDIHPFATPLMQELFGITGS
How it was run: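 Measures mRNA induction of a GAL4-UAS-driven reporter in human HepG2 cells transiently expressing PXR fused to Gal4, following 24 h treatment. DMSO served as negative control and baseline.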
In the case of `COCCOC[C@H](CC1(C(=O)NC2CCC(C(=O)O)CC2)CCCC1)C(=O)Oc1ccc2c(c1)CCC2` (some centres undefined), the AC50 was 20.6 µM (active). In the case of `CN1CCCC1=O`, the outcome was “inactive”. For `COc1ccc(S(=O)(=O)N2C(=O)[C@@](c3ccccc3OC)(N3C[C@H](O)C[C@H]3C(=O)N(C)C)c3cc(Cl)ccc32)c(OC)c1`, the AC50 was 0.038 µM (active). `COc1ccc2c(c1)c(CC(=O)O)c(C)n2C(=O)c1ccc(Cl)cc1` was tested, and the outcome was “inactive”. With `NS(=O)(=O)c1cc2c(cc1Cl)NCNS2(=O)=O` the outcome was “inactive”. `CCCCCCCCCCCCCO` was tested, and the outcome was “inactive”. For `COc1cccc2c1C(=O)c1c(O)c3c(c(O)c1C2=O)C[C@@](O)(C(=O)CO)C[C@@H]3O[C@H]1C[C@H](N)[C@H](O)[C@H](C)O1`, the outcome was “inactive”. `CC=Cc1ccc(O)c(OC)c1` was tested, and the outcome was “inactive”. With `Cc1ccc(Cl)cc1` the outcome was “inactive”. In the case of `Cc1ccc(N(C)C)cc1`, the outcome was “inactive”. For `CCOc1ccc2c(c1)C(C)=CC(C)(C)N2`, the AC50 was 1.86 µM (active). In the case of `CC1=C(/C=C/C(C)=C/C=C/C(C)=C/CO)C(C)(C)CCC1`, the AC50 was 0.28 µM (active). For `COc1cc(/C=C/C(=O)CC(=O)/C=C/c2ccc(O)c(OC)c2)ccc1O`, the outcome was “inactive”. `CNC(=O)[C@H]1O[C@@H](n2cnc3c(NCc4cc(Cl)ccc4OCc4cc(C)no4)ncnc32)[C@H](O)[C@@H]1N` was tested, and the outcome was “inactive”. `O=C(O)Cc1ccccc1Nc1c(Cl)cccc1Cl` was tested, and the AC50 was 4.47 µM (active). `CCCCc1ccc2c(n1)[C@@H](c1ccc(OC)cc1C[C@H](C)C(=O)O)[C@H](C(=O)O)[C@H]2c1ccc2c(c1)OCO2` was tested, and the outcome was “inactive”. In the case of `CC(=O)OC/C=C(\C)CCC=C(C)C`, the outcome was “inactive”. With `Cc1ccccc1Cl` the outcome was “inactive”. `C=CCc1ccc(O)c(OC)c1` was tested, and the AC50 was 38.5 µM (active). With `Cc1cc(NC(=O)C(=O)O)cc(C)c1Oc1ccc(O)c2c1CCC2` the outcome was “inactive”. With `FC(F)(F)C(F)(F)C(F)(F)C(F)(F)C(F)(F)C(F)(F)CCI` the outcome was “inactive”.

Each compound was assayed against human Retinoic Acid Receptor gamma (RARg), RARG (gene 5916) (UniProt P13631) (assay: ATG_RARg_TRANS: Attagene TRANS-FACTORIAL HepG2 Assay for human Retinoic Acid Receptor gamma (RARg) (AID 2283009);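 for AC50: AC50 is for reporter induction above DMSO meaning RARg activation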).
Chain of human Retinoic Acid Receptor gamma (RARg), RARG (gene 5916) (P13631 whole entry, looked up, the tested form may be a part): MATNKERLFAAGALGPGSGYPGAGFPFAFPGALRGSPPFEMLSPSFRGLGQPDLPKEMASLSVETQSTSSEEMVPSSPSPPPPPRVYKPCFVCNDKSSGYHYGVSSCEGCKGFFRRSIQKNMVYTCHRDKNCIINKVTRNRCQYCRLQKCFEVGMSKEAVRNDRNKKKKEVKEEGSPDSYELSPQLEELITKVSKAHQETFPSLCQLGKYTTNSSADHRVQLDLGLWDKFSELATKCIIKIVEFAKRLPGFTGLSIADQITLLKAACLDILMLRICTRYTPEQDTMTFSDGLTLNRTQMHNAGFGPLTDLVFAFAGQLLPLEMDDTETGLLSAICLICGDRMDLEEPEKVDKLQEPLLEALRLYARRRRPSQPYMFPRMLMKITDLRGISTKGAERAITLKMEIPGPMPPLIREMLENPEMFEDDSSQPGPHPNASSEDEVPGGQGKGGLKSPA
How it was run: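 HepG2 cells transiently transfected with multiplexed reporter units expressing chimeric RARg-GAL4 and GAL4-UAS-driven reporters; 24 h compound exposure. Reporter mRNA quantified by RT-PCR with fluorescent labelling and capillary electrophoresis; gain-of-signal fitted relative to DMSO baseline.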
`COCCOC[C@H](CC1(C(=O)NC2CCC(C(=O)O)CC2)CCCC1)C(=O)Oc1ccc2c(c1)CCC2` (some centres undefined) was tested, and the outcome was “inactive”. `CN1CCCC1=O` was tested, and the outcome was “inactive”. `COc1ccc(S(=O)(=O)N2C(=O)[C@@](c3ccccc3OC)(N3C[C@H](O)C[C@H]3C(=O)N(C)C)c3cc(Cl)ccc32)c(OC)c1` was tested, and the outcome was “inactive”. In the case of `CCOC(=O)CCC(=O)OCC`, the outcome was “inactive”. For `COc1cccc2c1C(=O)c1c(O)c3c(c(O)c1C2=O)C[C@@](O)(C(=O)CO)C[C@@H]3O[C@H]1C[C@H](N)[C@H](O)[C@H](C)O1`, the outcome was “inactive”. With `CC=Cc1ccc(O)c(OC)c1` the outcome was “inactive”. `CC1=C(/C=C/C(C)=C/C=C/C(C)=C/CO)C(C)(C)CCC1` was tested, and the AC50 was 0.117 µM (active). In the case of `NCCO`, the outcome was “inactive”. For `COc1cc(/C=C/C(=O)CC(=O)/C=C/c2ccc(O)c(OC)c2)ccc1O`, the outcome was “inactive”. For `CC(=O)OCCOCCOCCOC(C)=O`, the outcome was “inactive”. In the case of `Cc1c(C(=O)O)c(O)cc2c1C(=O)c1c(O)c([C@@H]3O[C@H](CO)[C@@H](O)[C@H](O)[C@H]3O)c(O)c(O)c1C2=O`, the outcome was “inactive”. For `CCCCCCCCCCCCCCCC`, the outcome was “inactive”. In the case of `FC(F)(F)C(F)(F)C(F)(F)C(F)(F)C(F)(F)C(F)(F)CCI`, the outcome was “inactive”.

These compounds were tested against human RAR-related Orphan Receptor beta (RORb), RORB (gene 6096) (UniProt Q92753) (assay: ATG_RORb_TRANS: Attagene TRANS-FACTORIAL HepG2 Assay for human RAR-related Orphan Receptor beta (RORb) (AID 2283010)).
Chain of human RAR-related Orphan Receptor beta (RORb), RORB (gene 6096) (Q92753 whole entry, looked up, the tested form may be a part): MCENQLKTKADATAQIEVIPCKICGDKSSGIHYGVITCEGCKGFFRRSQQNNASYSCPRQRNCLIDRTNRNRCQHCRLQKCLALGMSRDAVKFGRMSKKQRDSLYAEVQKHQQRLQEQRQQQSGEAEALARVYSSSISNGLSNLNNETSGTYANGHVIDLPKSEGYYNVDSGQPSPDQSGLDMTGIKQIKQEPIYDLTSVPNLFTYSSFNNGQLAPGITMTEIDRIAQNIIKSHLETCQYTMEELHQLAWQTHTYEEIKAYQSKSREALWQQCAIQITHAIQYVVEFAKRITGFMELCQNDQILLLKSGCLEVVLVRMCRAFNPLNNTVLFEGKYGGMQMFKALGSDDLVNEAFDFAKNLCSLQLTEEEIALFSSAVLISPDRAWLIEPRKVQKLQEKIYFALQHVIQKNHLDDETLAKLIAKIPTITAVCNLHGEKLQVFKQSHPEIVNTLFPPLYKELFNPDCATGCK
How it was run: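 HepG2 cells were transiently transfected with multiplexed GAL4-UAS reporter units expressing chimeric nuclear receptor–GAL4 proteins, then dosed for 24 h. Reporter mRNA was quantified by RT-PCR with fluorescent labelling and capillary electrophoresis; gain of signal was fitted relative to DMSO.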
`CN1CCCC1=O` was tested, and the outcome was “inactive”. For `CCOC(=O)CCC(=O)OCC`, the outcome was “inactive”. `COc1ccc2c(c1)c(CC(=O)O)c(C)n2C(=O)c1ccc(Cl)cc1` was tested, and the outcome was “inactive”. In the case of `CCCc1cc(=O)[nH]c(=S)[nH]1`, the outcome was “inactive”. `CCOc1ccc2c(c1)C(C)=CC(C)(C)N2` was tested, and the outcome was “inactive”. `NCCO` was tested, and the outcome was “inactive”. With `O=c1[nH]cc(F)c(=O)[nH]1` the outcome was “inactive”. In the case of `O=C(O)Cc1ccccc1Nc1c(Cl)cccc1Cl`, the outcome was “inactive”. With `CCCCc1ccc2c(n1)[C@@H](c1ccc(OC)cc1C[C@H](C)C(=O)O)[C@H](C(=O)O)[C@H]2c1ccc2c(c1)OCO2` the outcome was “inactive”. For `Cc1c(C(=O)O)c(O)cc2c1C(=O)c1c(O)c([C@@H]3O[C@H](CO)[C@@H](O)[C@H](O)[C@H]3O)c(O)c(O)c1C2=O`, the outcome was “inactive”. In the case of `CC(=O)OC/C=C(\C)CCC=C(C)C`, the outcome was “inactive”. In the case of `C=CCc1ccc(O)c(OC)c1`, the outcome was “inactive”. With `FC(F)(F)C(F)(F)C(F)(F)C(F)(F)C(F)(F)C(F)(F)CCI` the outcome was “inactive”.
